Here are results for 4 compounds from PubChem BioAssay (EPA / NIEHS).

Calls of active or inactive are those of the source. Rule for the calls: active = hit-call score of the fitted dose curve at least 0.9, where 1 is the maximum; inactive = score below 0.9.

A short description of test [1]: ATG_CRE_CIS: Attagene CIS-FACTORIAL HepG2 Assay for human cAMP Responsive Element (CRE) binding protein 3 (AID 2282926). The note with it: HepG2 CRE cis-reporter, Attagene multiplexed mRNA; actives raise or lower the signal. In outline: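 Capillary electrophoresis of 6-FAM-labelled, HpaI-digested PCR products quantified reporter transcripts. These came from HepG2 transiently transfected with cis-element reporters and exposed to test chemicals for 24 hours, with DMSO defining baseline activity.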

Test [2] addresses CCAAT/enhancer-binding protein beta (Homo sapiens) (UniProt P17676). The test can be described thus: ATG_C_EBP_CIS: Attagene CIS-FACTORIAL HepG2 Assay for human CCAAT/Enhancer Binding Protein (C/EBP) beta (AID 2282927). The note with it: HepG2 Attagene cis-factorial transcription factor reporter; actives raise or lower the signal. In outline:
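Following a 24 h incubation with test chemical, transfected HepG2 cells yielded RNA whose reporter transcripts were quantified by RT-PCR and fluorescent capillary electrophoresis, with DMSO serving as baseline for bidirectional fitting.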

Test [3] is described as follows: ATG_CMV_CIS: Attagene CIS-FACTORIAL HepG2 Assay for human CMV (Internal Marker) (AID 2282928).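 Note: endpoint acts as a background internal control marker rather than a target.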 To be noted: HepG2 CMV promoter reporter, transcription factor profiling; actives raise or lower the signal. In outline: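 Fluorescence intensity of RT-PCR-derived reporter fragments, resolved by capillary electrophoresis, gives the signal. HepG2 liver cells bearing transfected cis-element reporters were treated 24 h; activity in either direction was fit relative to DMSO-treated controls.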

Test [4] in a line: ATG_DR4_LXR_CIS: Attagene CIS-FACTORIAL HepG2 Assay for human Liver X Receptor (LXR), DR4 submotif (AID 2282929). The note with it: HepG2 Attagene DR4 cis-reporter, mRNA transcription; actives raise or lower the signal. In outline: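 Cells were transfected with multiple reporter transcription units, exposed to chemicals for 24 hours, then lysed for RNA. Reporter mRNA induction was measured by RT-PCR with capillary electrophoresis detection and fitted in both directions relative to DMSO.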

The nature of test [5]: ATG_AP_1_CIS: Attagene CIS-FACTORIAL HepG2 Assay for human Activator Protein 1 (AP-1) (AID 2282931). To be noted: HepG2 Attagene cis-factorial AP-1 reporter mRNA; actives raise or lower the signal. In outline:
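Endogenous transcription-factor activity in human HepG2 liver cells is read through a cis-promoter reporter transcript, sampled 24 h after dosing. Detection uses RT-PCR with capillary electrophoresis; values come from bidirectional fitting relative to DMSO.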

A short description of test [6]: ATG_AP_2_CIS: Attagene CIS-FACTORIAL HepG2 Assay for human Activator Protein 2 (AP-2) (AID 2282932). The note with it: HepG2 AP-2 cis-reporter, Attagene transcription factor profiling; actives raise or lower the signal. In outline:
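Cells (HepG2) transfected with promoter-driven reporter constructs, treated 24 h. Total RNA reverse-transcribed, reporter cDNA PCR-amplified, FAM-labelled by primer extension, digested, resolved by capillary electrophoresis. Activity fitted both directions versus DMSO.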

Test [7] in a line: ATG_BRE_CIS: Attagene CIS-FACTORIAL HepG2 Assay for human Bone Morphogenetic Protein (BMP) Response Element (BRE) (AID 2282933). The note with it: HepG2 BMP response element reporter, Attagene transcription factor profiling; actives raise or lower the signal. In outline:
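HepG2 cells transiently transfected with CIS reporter units (endogenous TF activity, BMP response element), dosed 24 h. Reporter mRNA quantified by RT-PCR, fluorescent labelling and capillary electrophoresis; bidirectional fit vs DMSO baseline.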

Test [8] deals with Transcription factor E2F1 (Homo sapiens) (UniProt Q01094). The test can be described thus: ATG_E2F_CIS: Attagene CIS-FACTORIAL HepG2 Assay for human E2F Transcription Factor 1 (AID 2282935). To be noted: HepG2 Attagene cis-reporter, E2F reporter RNA transcripts; actives raise or lower the signal. The essentials:
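First, HepG2 cells were transfected with reporter transcription units. Next, they were dosed for 24 h. Then RNA was isolated, converted to cDNA, PCR-amplified, FAM-labeled, HpaI-digested and analyzed by capillary electrophoresis.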

Test [9] in a line: ATG_E_Box_CIS: Attagene CIS-FACTORIAL HepG2 Assay for human Enhancer Box (E-box) (AID 2282936). The note with it: HepG2 E-box cis-reporter transcription, actives raise or lower the signal. The essentials:
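Endogenous transcription factor activity was sensed in human HepG2 liver cells through transfected cis-promoter reporter units. After 24 h of dosing, total RNA was reverse-transcribed and reporter cDNA resolved by capillary electrophoresis.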

Test [10] can be described thus: ATG_M_61_CIS: Attagene CIS-FACTORIAL HepG2 Assay for M61 Transcription Factor (Internal Marker) (AID 2282937). To be noted: HepG2 Attagene CIS-FACTORIAL M61 internal marker reporter; actives raise or lower the signal. In outline:
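Cells were transfected with reporter units under cis-regulatory promoters, treated with chemicals for 24 h, then lysed for RNA. Reporter transcripts were quantified by RT-PCR and capillary electrophoresis, and activity was fitted bidirectionally against DMSO.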

Test [11] in a line: ATG_EGR_CIS: Attagene CIS-FACTORIAL HepG2 Assay for human Early Growth Response 1 (EGR1) (AID 2282938). To be noted: HepG2 Attagene CIS-FACTORIAL EGR reporter mRNA; actives raise or lower the signal. In outline:
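Endogenous TF activity in HepG2 liver cells was gauged through cis-promoter reporter constructs transiently transfected. After 24 h dosing, reporter mRNA was quantified by RT-PCR and capillary electrophoresis, and curves fitted in both directions versus DMSO.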

The nature of test [12]: ATG_Ets_CIS: Attagene CIS-FACTORIAL HepG2 Assay for human Erythroblast Transformation Specific (ETS) (AID 2282941). The note with it: HepG2 ETS cis-reporter transcription, actives raise or lower the signal. In outline:
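Multiplexed reporter transcript profiling: HepG2, 24 h treatment, total RNA to cDNA, PCR, 6-FAM labelling, HpaI cut, capillary electrophoresis. Gain- or loss-of-signal fitted against DMSO.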

Test [13] in a line: ATG_FoxO_CIS: Attagene CIS-FACTORIAL HepG2 Assay for human Forkhead box O (FoxO) (AID 2282943). The note with it: HepG2 Attagene cis-reporter, FoxO element, mRNA; actives raise or lower the signal. In outline:
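Values reflect reporter mRNA induction or loss in HepG2 cells 24 h post-dosing, fitted bidirectionally with DMSO as negative control and baseline. Detection used RT-PCR and fluorescence capillary electrophoresis.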

The nature of test [14]: ATG_GATA_CIS: Attagene CIS-FACTORIAL HepG2 Assay for human GATA Binding Protein (AID 2282944). To be noted: HepG2 GATA cis-element reporter, Attagene multiplex mRNA; actives raise or lower the signal. In outline:
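HepG2 cells transiently transfected with multiplexed cis-element reporter units measure endogenous GATA activity; after 24 h compound exposure, reporter mRNA quantified by RT-PCR and capillary electrophoresis. Changes fitted in both directions vs DMSO.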

The nature of test [15]: ATG_GLI_CIS: Attagene CIS-FACTORIAL HepG2 Assay for human Zinc Finger Protein GLI1 (AID 2282945). To be noted: HepG2, Attagene cis-factorial reporter mRNA, GLI element; actives raise or lower the signal. The essentials:
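HepG2 cells transiently transfected with cis-promoter multiplexed reporter units report endogenous transcription factor activity. After 24 h chemical exposure, reporter mRNA was quantified by RT-PCR, 6-FAM labelling, HpaI digestion and capillary electrophoresis, with bidirectional fitting against DMSO.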

A short description of test [16]: ATG_ISRE_CIS: Attagene CIS-FACTORIAL HepG2 Assay for human Interferon Regulatory Factor 1 (IRF1) binding to an Interferon-Stimulated Response Element (ISRE) (AID 2282948). To be noted: HepG2 ISRE cis-reporter (Attagene), mRNA transcription readout; actives raise or lower the signal. In outline:
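Signal reflects induction or loss of ISRE-linked reporter mRNA in transiently transfected HepG2 cells after a 24 h treatment, detected by fluorescent RT-PCR fragments on capillary electrophoresis and normalised to DMSO.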

Test [17] can be described thus: ATG_M_32_CIS: Attagene CIS-FACTORIAL HepG2 Assay for M32 Transcription Factor (Internal Marker) (AID 2282949).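 Note: background control marker of the multiplexed CIS panel rather than a real target.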 To be noted: HepG2 Attagene cis-factorial M32 reporter, mRNA; actives raise or lower the signal. In outline:
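HepG2 human liver cells transiently transfected with cis-promoter-driven multiple reporter transcription units, dosed 24 h. Reporter mRNA quantified by RT-PCR, FAM-labelled primer extension, HpaI digest and capillary electrophoresis; bidirectional fit versus DMSO baseline.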

Test [18] can be described thus: ATG_M_06_CIS: Attagene CIS-FACTORIAL HepG2 Assay for M06 Transcription Factor (Internal Marker) (AID 2282950). The note with it: HepG2 Attagene CIS-FACTORIAL M06 internal marker reporter; actives raise or lower the signal. The essentials: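 Internal background marker within multiplexed cis-reporter HepG2 system. Cells transiently transfected, dosed 24 h; reporter mRNA measured by RT-PCR, HpaI digestion and capillary electrophoresis. Bidirectional fit relative to DMSO.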

The target in test [19] is Paired box protein Pax-6 (Homo sapiens) (UniProt P26367). As to the kind of experiment: ATG_Pax6_CIS: Attagene CIS-FACTORIAL HepG2 Assay for human Paired Box 6 (PAX6) (AID 2282956). The note with it: HepG2 CIS-FACTORIAL PAX6 reporter transcription, RNA readout; actives raise or lower the signal. The essentials:
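Values derive from bidirectional curve fitting of reporter mRNA signal relative to DMSO. HepG2 cells bearing transfected cis-regulated MRTUs were exposed for 24 h; transcripts were read by RT-PCR and capillary electrophoresis.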

Test [20] can be described thus: ATG_PXRE_CIS: Attagene CIS-FACTORIAL HepG2 Assay for human Pregnane X Receptor Element (PXRE) (AID 2282957). The note with it: HepG2 Attagene CIS-FACTORIAL PXRE reporter, mRNA; actives raise or lower the signal. In outline:
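Fluorescent capillary electrophoresis of amplified reporter cDNA gave the signal, collected 24 h after dosing HepG2 cells that held transfected cis-element reporter constructs.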

As a reminder, the AC50 is the concentration at which the activity in the assay is half-maximal.

CCAAT/enhancer-binding protein beta (Homo sapiens), sequence (P17676 whole entry, looked up): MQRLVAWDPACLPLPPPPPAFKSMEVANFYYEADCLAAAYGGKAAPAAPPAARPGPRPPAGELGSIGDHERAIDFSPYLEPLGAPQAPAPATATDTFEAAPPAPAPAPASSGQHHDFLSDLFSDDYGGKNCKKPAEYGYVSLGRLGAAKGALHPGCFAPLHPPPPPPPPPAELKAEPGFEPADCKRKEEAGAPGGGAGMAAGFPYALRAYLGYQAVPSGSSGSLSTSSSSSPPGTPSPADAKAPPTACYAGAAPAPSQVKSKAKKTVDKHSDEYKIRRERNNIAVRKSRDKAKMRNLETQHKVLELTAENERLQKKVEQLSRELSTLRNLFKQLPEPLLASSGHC
Transcription factor E2F1 (Homo sapiens), sequence (Q01094 whole entry, looked up): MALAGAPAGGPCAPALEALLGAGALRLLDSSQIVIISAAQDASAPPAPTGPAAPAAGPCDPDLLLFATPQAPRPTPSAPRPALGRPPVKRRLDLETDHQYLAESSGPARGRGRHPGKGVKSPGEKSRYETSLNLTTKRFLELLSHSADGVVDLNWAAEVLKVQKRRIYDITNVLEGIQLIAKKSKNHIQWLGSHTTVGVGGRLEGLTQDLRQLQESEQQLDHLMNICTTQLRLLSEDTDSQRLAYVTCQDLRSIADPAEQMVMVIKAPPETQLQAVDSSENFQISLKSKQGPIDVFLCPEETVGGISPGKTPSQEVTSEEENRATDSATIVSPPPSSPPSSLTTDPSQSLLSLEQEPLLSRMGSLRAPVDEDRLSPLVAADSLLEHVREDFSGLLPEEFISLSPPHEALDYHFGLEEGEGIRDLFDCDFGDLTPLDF
Paired box protein Pax-6 (Homo sapiens), sequence (P26367 whole entry, looked up): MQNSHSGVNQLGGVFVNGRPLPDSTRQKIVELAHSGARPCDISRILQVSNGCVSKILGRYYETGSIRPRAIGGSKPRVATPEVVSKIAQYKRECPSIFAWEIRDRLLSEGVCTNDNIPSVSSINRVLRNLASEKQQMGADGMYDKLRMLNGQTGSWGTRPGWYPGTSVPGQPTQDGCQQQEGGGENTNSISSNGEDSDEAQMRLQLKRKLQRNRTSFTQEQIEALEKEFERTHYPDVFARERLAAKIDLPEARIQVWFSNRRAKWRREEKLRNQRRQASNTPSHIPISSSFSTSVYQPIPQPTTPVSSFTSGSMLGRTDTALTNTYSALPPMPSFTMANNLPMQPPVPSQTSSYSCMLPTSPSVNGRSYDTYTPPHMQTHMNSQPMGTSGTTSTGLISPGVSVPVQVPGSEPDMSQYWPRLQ

`O=C(O)c1cc(Cl)cc(Cl)c1O`: the compound was called inactive in test [1], in test [2], in test [3], in [4], in test [5] and in test [6]. Besides, the compound was called inactive in [7], in test [8], in test [9], in test [10], in [11] and in [12]. Further, the call in [13], in [14], in test [15], in [16], in [17] and in [18] was inactive. In test [19], the compound was called inactive. In test [20], the AC50 was 68.7 µM (active).

Regarding `COc1ccccc1OCC(O)CO` (stereo not given), the result in test [1], in test [2], in test [3], in test [4], in test [5] and in test [6] was inactive. The compound was classed as inactive in test [7], in [8], in test [9], in [10], in [11] and in test [12]. The compound was called inactive in [13], in [14], in [15], in test [16], in test [17] and in test [18]. Further, the outcome in test [19] and in test [20] was inactive.

With `CCCN[C@H]1CCc2nc(N)sc2C1`, the compound was called inactive in test [1], in test [2], in test [3], in [4], in test [5] and in test [6]. Also, the result in [7], in test [8], in test [9], in [10], in test [11] and in test [12] was inactive. The result in test [13], in test [14], in test [15], in test [16], in test [17] and in test [18] was inactive. Moreover, the result in [19] and in [20] was inactive.

As to `CC1=NN(c2cc(Cl)c(S(=O)(=O)O)cc2Cl)C(=O)C1N=Nc1ccc(S(=O)(=O)O)cc1` (stereo not given), the compound was called inactive in test [1], in [2], in [3], in [4], in [5] and in test [6]. Besides, the outcome in test [7], in test [8], in test [9], in test [10], in test [11] and in test [12] was inactive. Further, the compound was classed as inactive in [13], in test [14], in test [15], in test [16], in test [17] and in test [18]. In addition, the result in [19] was inactive. Moreover, in test [20], the AC50 is 100 µM (active).
